From PubChem BioAssay (Tox21) come the findings set out here.

Each structure is given as a SMILES string. Where “and” joins values, the source holds several entries; their conditions need not be identical. Equal values may be shown once. Inconclusive results are not listed. Some compounds were tested as several samples or in several runs, with calls that do not always agree. Calls of active or inactive are those of the source. Unless noted, calls come from the whole dose curve.

Experiment [1] can be described thus: Nuclear factor erythroid 2-related factor 2/antioxidant responsive element (Nrf2/ARE) small molecule agonists: qHTS cell viability counter screen in human keratinocytes (AID 1919968; active = well fitted curve in the direction sought with a large enough effect in the repeat runs; an effect the other way counts as inactive or inconclusive; note: nearly all actives have a fitted effect of over 55% in size; note: potency is the fitted concentration of half-maximal effect). Summed up: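 Seed 1,500 KeratinoSens cells per well, then incubate 5 h at 37 C/5% CO2. Add compounds in DMSO and incubate 23 h. Add CellTiter-Fluor, wait 1 h and read fluorescence.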

A short description of experiment [2]: Nuclear factor erythroid 2-related factor 2/antioxidant responsive element (Nrf2/ARE) small molecule agonists: luciferase reporter gene qHTS assay in human keratinocytes (AID 1919969). Note: nearly all actives have a fitted effect of over 35% in size. Note: potency is the fitted concentration of half-maximal effect.
The target in experiment [3] is KiSS-1 receptor (Homo sapiens) (UniProt Q969F8). In words: Human kisspeptin (KISS1R) small molecule agonists, calcium flux assay in KISS1R-HEK293 cells (AID 1920064; active = well fitted curve in the direction sought with a large enough effect in the repeat runs; an effect the other way counts as inactive or inconclusive). An outline of the steps:
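Cells plated and incubated 18 h; dye added, 1 h at 37 C; compounds in DMSO pinned in; signal read at 480/540 nm every second for 3 min. Each compound tested at 15 concentrations in triplicate.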

Experiment [4] in a line: p53 small molecule agonists, cell-based qHTS assay with human liver microsomes (AID 1963577). Summed up: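 Compounds act here after metabolic activation: human liver microsomes and NADPH, both at 0.5 mg/mL final, were co-added to p53RE-bla cells. Incubation ran 16 h at 37 C, followed by LiveBLAzer detection.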
A short description of experiment [5]: p53 small molecule agonists, cell-based qHTS assay with rat liver microsomes (AID 1963578). Summed up: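 Read-out is beta-lactamase reporter fluorescence (LiveBLAzer, 2 h, room temperature, dark) in p53RE-bla cells treated 16 h at 37 C with compound, rat liver microsomes and NADPH, both 0.5 mg/mL final.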
Experiment [6] can be described thus: p53 small molecule agonists, cell-based qHTS assay with human liver microsomes: qHTS cell viability counter screen (AID 1963579). Note: nearly all actives have a fitted effect of over 45% in size. Summed up:
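Cells carrying the p53 response-element beta-lactamase reporter are treated for 16 h at 37 C with test compounds in the presence of human liver microsomes and NADPH (both 0.5 mg/mL final); ATP-based CellTiter-Glo luminescence then reports viability.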

The nature of experiment [7]: p53 small molecule agonists, cell-based qHTS assay with rat liver microsomes: qHTS cell viability counter screen (AID 1963580). Note: nearly all actives have a fitted effect of over 45% in size. An outline of the steps:
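p53RE-bla HCT-116 cells (4,000/well) rested 5 h at 37 C, then given Tox21 compounds in DMSO with rat liver microsomes (0.5 mg/mL final) plus NADPH (0.5 mg/mL final) for 16 h at 37 C. Viability read by CellTiter-Glo luminescence after 30 min at room temperature.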

Experiment [8] in a line: p53 small molecule agonists, cell-based qHTS assay: qHTS cell viability counter screen (AID 1963581). Note: nearly all actives have a fitted effect of over 45% in size. An outline of the steps: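 Cells: HCT-116 with p53 response element-driven beta-lactamase. Treatment: 16 h, 37 C, compounds in DMSO. Read: CellTiter-Glo luminescence after 30 min RT.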
Experiment [9] is described as follows: p53 small molecule agonists, cell-based qHTS assay (AID 1963582; active = well fitted activation curve with a large enough effect in the signal ratio in the repeat runs, not every such curve was filed as active; the % refers to the signal ratio). An outline of the steps: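 Quantitative HTS in p53RE-bla cells: after a 5 h settling period, compounds delivered in DMSO were left on cells for 16 h at 37 C, and reporter induction was measured as fluorescence following 2 h substrate loading.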
The target in experiment [10] is 5-hydroxytryptamine receptor 2A (Homo sapiens) (UniProt P28223). In words: 5-hydroxytryptamine receptor 2A (HTR2A) small molecule antagonists, cell-based qHTS assay (AID 1963586). Note: nearly all actives have a fitted effect of over 45% in size. Summed up:
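Antagonist-mode intracellular calcium assay: DOI (4 nM) added after 5 min compound pre-incubation at room temperature to dye-loaded HTR2A-CHO cells. Fluorescence followed for 3 min, sampled every second.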

The target is the same in experiment [11]. In words: 5-hydroxytryptamine receptor 2A (HTR2A) small molecule agonists, cell-based qHTS assay (AID 1963587). Note: nearly all actives have a fitted effect of over 30% in size. Note: potency is the fitted concentration of half-maximal effect. An outline of the steps: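 HTR2A-CHO cells, plated 18 h at 37 C/5% CO2, dye-loaded 1 h at 37 C; compounds in DMSO added by pin tool (agonist mode). Intracellular calcium flux read as kinetic fluorescence on FDSS over 2 min at 1 s intervals.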
The target of experiment [12] is Muscarinic acetylcholine receptor M1 (Homo sapiens) (UniProt P11229). In words: Cholinergic receptor muscarinic 1 (CHRM1) small molecule antagonists, cell-based qHTS assay (AID 1963588). Note: nearly all actives have a fitted effect of over 40% in size. Note: potency is the fitted concentration of half-maximal effect. An outline of the steps:
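CHRM1-CHO calcium-flux assay, antagonist mode. Cells were seeded 18 h, dye-loaded 1 h at 37 C and given compound for 5 min at RT, then acetylcholine was added at 50nM. FDSS fluorescence was read 3 min; 15 concentrations, three runs.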

The target is the same in experiment [13]. The experiment is described as follows: Cholinergic receptor muscarinic 1 (CHRM1) small molecule agonists, cell-based qHTS assay (AID 1963589). Note: nearly all actives have a fitted effect of over 35% in size. Note: potency is the fitted concentration of half-maximal effect. Summed up: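 Agonist-mode qHTS in CHO cells stably carrying human muscarinic M1. Intracellular calcium is tracked by fluorescence every second after compound transfer; each compound runs at 15 concentrations in three independent runs.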

Experiment [14] is described as follows: cAMP Responsive Elements (CRE) small molecule agonists, cell-based qHTS assay (AID 1963590). An outline of the steps:
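Agonist mode qHTS in CRE-bla HEK 293T cells: compounds dosed from DMSO for 3 h at 37 C/5% CO2, followed by LiveBLAzer B/G FRET substrate for 2 h at room temperature.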

Experiment [15] in a line: cAMP Responsive Elements (CRE) small molecule antagonists, cell-based qHTS assay (AID 1963591; active = well fitted inhibition curve with a large enough effect in the signal ratio in the repeat runs, not every such curve was filed as active; the % refers to the signal ratio). Summed up: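 Antagonist mode: test compounds are co-incubated with the adenylyl cyclase activator NKH477 (0.25 uM final) on CRE-bla HEK293T cells for 3 h at 37 °C, followed by LiveBLAzer substrate loading.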
The target in experiment [16] is Beta-2 adrenergic receptor (Homo sapiens) (UniProt P07550). In words: Adrenergic beta2 receptor (ADRB2) small molecule antagonists, cell-based qHTS assay (AID 1963592). Note: series mostly up to about 92 µM; nearly all actives have a fitted effect of over 50% in size. An outline of the steps:
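Cells (CHO, stable ADRB2 overexpression) incubated 18-20hr at 37C; compounds added from DMSO; agonist mix (1nM isoproterenol, 100uM IBMX, 25uM Ro-20-1724) added; 0.5hr RT; d2-cAMP and anti-cAMP-cryptate added; 1hr RT; 665/615 nm read.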

Experiment [17] shares this target. The experiment is described as follows: Adrenergic beta2 receptor (ADRB2) small molecule agonists, cell-based qHTS assay (AID 1963593).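 For activation: CHO cells stably overexpressing human ADRB2.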 Note: potency is the fitted concentration of half-maximal effect. Summed up:
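CHO cells stably over-expressing ADRB2 were plated overnight at 37C, then dosed with compounds plus a stimulation mix containing 100uM IBMX and 25uM Ro-20-1724 for 0.5hr at room temperature. cAMP was measured by HTRF competition, 1hr.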

Experiment [18] has as its target D(2) dopamine receptor (Homo sapiens) (UniProt P14416). In words: Dopamine D2 receptor (DRD2) small molecule agonists, cell-based qHTS assay (AID 1963594). Note: nearly all actives have a fitted effect of over 35% in size. An outline of the steps: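 HEK293 cells stably expressing DRD2 were cultured 24 h at 37 C, then given Ro20-1724 (0.1 mM final) and compounds for 10 min at room temperature. NKH477 (200nM) was then added for 30 min. cAMP was read by HTRF.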

Experiment [19] has the same target. The experiment is described as follows: Dopamine D2 receptor (DRD2) small molecule antagonists, cell-based qHTS assay (AID 1963595; active = well fitted inhibition curve with a large enough effect in the signal ratio in the repeat runs, with a control signal flat; the % refers to the signal ratio). An outline of the steps:
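HTRF cAMP read-out at 665 and 620 nm emission (340 nm excitation). Antagonist mode: compounds were tested against 12 nM quinpirole in DRD2-HEK293 cells, with 200 nM NKH477 raising cAMP and 0.1 mM Ro20-1724 blocking its breakdown.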

Experiment [20] deals with Gonadotropin-releasing hormone receptor (Homo sapiens) (UniProt P30968). The experiment is described as follows: Human gonadotropin-releasing hormone receptor (GnRHR) small molecule agonists, calcium flux assay in GnRHR-HEK293 cells (AID 1920063). Note: nearly all actives have a fitted effect of over 35% in size. Note: potency is the fitted concentration of half-maximal effect. Summed up:
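Cells: HEK293 stably expressing human GnRHR. Steps: overnight (18 h) culture, 1 h calcium dye loading at 37 C, compound addition, kinetic fluorescence read at 480/540 nm. Each compound tested at 15 concentrations in triplicate.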

Chain of 5-hydroxytryptamine receptor 2A (Homo sapiens) (P28223 whole entry, looked up): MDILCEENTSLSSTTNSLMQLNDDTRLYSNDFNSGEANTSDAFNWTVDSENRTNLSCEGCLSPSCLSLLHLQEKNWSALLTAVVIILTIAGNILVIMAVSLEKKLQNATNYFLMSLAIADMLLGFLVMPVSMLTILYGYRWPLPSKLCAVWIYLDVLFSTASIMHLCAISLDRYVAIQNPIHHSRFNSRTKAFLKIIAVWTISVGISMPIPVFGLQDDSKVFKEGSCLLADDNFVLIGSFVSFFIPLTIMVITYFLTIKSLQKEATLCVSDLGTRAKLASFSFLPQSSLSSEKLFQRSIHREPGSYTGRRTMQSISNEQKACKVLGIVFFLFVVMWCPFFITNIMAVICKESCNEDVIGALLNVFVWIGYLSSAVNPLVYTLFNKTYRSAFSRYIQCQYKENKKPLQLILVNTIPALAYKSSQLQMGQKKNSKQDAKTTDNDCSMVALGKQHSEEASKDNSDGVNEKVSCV
Chain of Beta-2 adrenergic receptor (Homo sapiens) (P07550 whole entry, looked up): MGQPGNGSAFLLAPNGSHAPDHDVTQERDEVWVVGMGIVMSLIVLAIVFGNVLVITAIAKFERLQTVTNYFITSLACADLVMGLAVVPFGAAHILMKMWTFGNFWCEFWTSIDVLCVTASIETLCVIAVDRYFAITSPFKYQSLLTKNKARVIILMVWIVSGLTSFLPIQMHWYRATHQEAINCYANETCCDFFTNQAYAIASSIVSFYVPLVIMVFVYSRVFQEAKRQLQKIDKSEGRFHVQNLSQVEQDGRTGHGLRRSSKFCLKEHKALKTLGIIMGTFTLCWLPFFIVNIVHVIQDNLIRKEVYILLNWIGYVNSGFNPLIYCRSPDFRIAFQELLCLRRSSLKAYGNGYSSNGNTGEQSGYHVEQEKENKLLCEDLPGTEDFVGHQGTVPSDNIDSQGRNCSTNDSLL
Chain of Muscarinic acetylcholine receptor M1 (Homo sapiens) (P11229 whole entry, looked up): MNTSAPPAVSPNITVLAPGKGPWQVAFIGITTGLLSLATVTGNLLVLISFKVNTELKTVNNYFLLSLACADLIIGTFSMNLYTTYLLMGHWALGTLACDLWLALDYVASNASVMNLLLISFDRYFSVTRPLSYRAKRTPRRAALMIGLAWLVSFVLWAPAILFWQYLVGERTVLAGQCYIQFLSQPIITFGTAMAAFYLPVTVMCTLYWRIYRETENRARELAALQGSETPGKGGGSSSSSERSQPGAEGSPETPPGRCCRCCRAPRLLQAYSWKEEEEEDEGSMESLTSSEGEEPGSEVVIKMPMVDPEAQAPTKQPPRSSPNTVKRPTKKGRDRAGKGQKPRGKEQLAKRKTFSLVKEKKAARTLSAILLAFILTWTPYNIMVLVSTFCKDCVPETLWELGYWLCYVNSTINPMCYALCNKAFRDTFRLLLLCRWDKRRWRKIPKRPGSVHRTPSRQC
Chain of D(2) dopamine receptor (Homo sapiens) (P14416 whole entry, looked up): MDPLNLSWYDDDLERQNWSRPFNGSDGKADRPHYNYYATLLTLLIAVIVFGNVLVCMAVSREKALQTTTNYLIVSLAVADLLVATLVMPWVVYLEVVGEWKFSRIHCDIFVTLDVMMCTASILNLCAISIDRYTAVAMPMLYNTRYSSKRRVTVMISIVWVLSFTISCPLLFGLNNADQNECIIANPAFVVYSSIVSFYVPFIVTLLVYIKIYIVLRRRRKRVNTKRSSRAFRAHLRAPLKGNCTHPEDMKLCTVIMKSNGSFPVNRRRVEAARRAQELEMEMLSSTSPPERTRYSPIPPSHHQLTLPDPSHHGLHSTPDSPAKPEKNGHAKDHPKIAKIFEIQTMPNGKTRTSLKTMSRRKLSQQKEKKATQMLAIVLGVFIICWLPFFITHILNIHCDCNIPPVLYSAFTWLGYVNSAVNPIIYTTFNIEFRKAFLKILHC
Chain of Gonadotropin-releasing hormone receptor (Homo sapiens) (P30968 whole entry, looked up): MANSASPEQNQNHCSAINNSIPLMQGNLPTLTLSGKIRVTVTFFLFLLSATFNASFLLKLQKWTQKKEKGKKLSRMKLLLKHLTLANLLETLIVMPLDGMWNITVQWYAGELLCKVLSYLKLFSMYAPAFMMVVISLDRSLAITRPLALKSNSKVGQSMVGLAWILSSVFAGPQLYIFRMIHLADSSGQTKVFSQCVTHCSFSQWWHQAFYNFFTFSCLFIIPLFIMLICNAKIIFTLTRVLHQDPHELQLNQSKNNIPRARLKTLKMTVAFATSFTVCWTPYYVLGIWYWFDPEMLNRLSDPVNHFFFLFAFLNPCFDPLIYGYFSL
Chain of KiSS-1 receptor (Homo sapiens) (Q969F8 whole entry, looked up): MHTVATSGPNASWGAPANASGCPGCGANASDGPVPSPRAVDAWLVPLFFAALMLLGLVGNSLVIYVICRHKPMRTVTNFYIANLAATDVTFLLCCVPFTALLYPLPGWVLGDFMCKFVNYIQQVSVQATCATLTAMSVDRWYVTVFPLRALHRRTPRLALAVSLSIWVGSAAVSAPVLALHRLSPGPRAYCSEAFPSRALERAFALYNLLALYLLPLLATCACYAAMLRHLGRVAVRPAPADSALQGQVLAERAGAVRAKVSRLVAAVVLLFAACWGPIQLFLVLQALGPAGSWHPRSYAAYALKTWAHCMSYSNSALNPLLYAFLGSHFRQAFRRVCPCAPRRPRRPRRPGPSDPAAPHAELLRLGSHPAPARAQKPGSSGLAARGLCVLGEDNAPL

Take `Cc1ccc(C(=O)Cl)cc1`: the Potency entry in experiment [1], in experiment [2], in experiment [3], in experiment [4], in [5] and in experiment [6] was “inactive” throughout. The Potency entry in experiment [7], in [8], in experiment [9], in experiment [10], in experiment [11] and in experiment [12] was “inactive” each time. For the same molecule, the Potency result in experiment [13], in experiment [14], in [15], in experiment [16], in [17] and in experiment [18] was “inactive” each time. The Potency result in experiment [19] is “inactive”.

Take `CCN(CC)C(=O)SCc1ccc(Cl)cc1`: the Potency result in [1], in experiment [2], in experiment [20], in experiment [6], in experiment [7] and in experiment [8] was “inactive” in each case. Further, the Potency entry in experiment [9], in [11], in [13], in experiment [14], in experiment [16] and in [18] was “inactive” each time. Further, in experiment [19], the Potency entry is “inactive”.

For the molecule `C=CC#N`, the Potency entry in [1], in [2], in experiment [20], in experiment [4], in experiment [5] and in experiment [6] was “inactive” in each case. Besides, the Potency result in [7], in experiment [8], in experiment [9], in [10], in experiment [11] and in experiment [12] was “inactive” each time. Also, the Potency result in experiment [13], in experiment [15], in experiment [16], in [17], in experiment [18] and in experiment [19] was “inactive” each time.

Consider `O=C1c2ccccc2C(=O)N1SC(Cl)(Cl)Cl`, for which the Potency in [1] is 24 µM (active); in experiment [2], 15.1 µM (active) and 7.7 µM (active); in experiment [20] it was 38.9 µM (active); in experiment [11] it was 54.2 µM (active) and 43.6 µM (active); in experiment [13], 49 µM (active); in [17], 21.7 µM (active). Besides, the Potency result in [4], in [5], in [6], in [8], in experiment [12] and in [14] was “inactive” in each case. The Potency result in experiment [19] was “inactive”.

In the case of `CCC[N+]1(C)CCCC1`, the Potency entry in experiment [1], in [2], in [20], in experiment [6], in [7] and in experiment [8] was “inactive” throughout. In addition, the Potency result in [10], in [11], in experiment [14], in experiment [15], in experiment [16] and in experiment [17] was “inactive” in each case. Moreover, the Potency result in experiment [18] and in experiment [19] was “inactive” each time. Moreover, the Potency result in experiment [13] is “inactive and 24.3 µM (active) and 21.9 µM (active)”.

Consider `O=C(O)COc1cc(Cl)c(Cl)cc1Cl`, for which the Potency entry in experiment [1], in [2], in experiment [20], in [6], in experiment [7] and in experiment [8] was “inactive” throughout. Besides, the Potency entry in [10], in experiment [11], in [12], in experiment [13], in [16] and in experiment [18] was “inactive” throughout. Further, the Potency result in experiment [19] is “inactive”.

For `CC(C)N(C(=O)SCC(Cl)=C(Cl)Cl)C(C)C`, the Potency result in experiment [1], in experiment [2], in experiment [20], in [4], in experiment [5] and in [6] was “inactive” in each case. Also, the Potency entry in experiment [8], in experiment [9], in experiment [10], in experiment [11], in experiment [13] and in experiment [14] was “inactive” throughout. The Potency entry in experiment [15], in experiment [16], in experiment [18] and in experiment [19] was “inactive” throughout. Besides, the Potency in experiment [12] was 23.4 µM (active).

`O=S(=O)(O)C(F)(F)C(F)(F)C(F)(F)C(F)(F)C(F)(F)C(F)(F)C(F)(F)C(F)(F)F`: the Potency result in experiment [1] is “inactive and 61.1 µM (active)”; in experiment [2], “inactive and 61.1 µM (active)”. Besides, the Potency entry in experiment [20], in [4], in experiment [5], in experiment [7], in experiment [8] and in experiment [9] was “inactive” throughout. In addition, the Potency entry in experiment [11], in experiment [14], in experiment [15], in experiment [16], in experiment [18] and in [19] was “inactive” each time.
